PLK1 inh = PLK1 (human) kinase inhibition; P53350; recombinant PLK1 kinase, TR-FRET peptide phosphorylation; inhibition, % at 10 µM; 0.53% of 97,000 active; AID 619;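 active = inhibition of 50% or more in the single-concentration screen; inactive = inhibition below 50%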;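 note: 0% = DMSO max control and 100% = H-89 dihydrochloride min control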
EphB4 antag = EphB4-ephrin-B2 interaction antagonism | EphB4 LBD / TNYL-RAW-Alexa532 peptide, fluorescence polarization | P54760 | inhibition, % at 7 µM | AID 720 | 0.15% of 97,000 active;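 active = inhibition above the screen-wide mean inhibition plus 3 SD, cut at about 15% in these data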;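 note: 0% = DMSO wells and 100% = excess unlabeled TNYL-RAW peptide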
Target sequence (P54760 whole entry, looked up, the tested form may be a part): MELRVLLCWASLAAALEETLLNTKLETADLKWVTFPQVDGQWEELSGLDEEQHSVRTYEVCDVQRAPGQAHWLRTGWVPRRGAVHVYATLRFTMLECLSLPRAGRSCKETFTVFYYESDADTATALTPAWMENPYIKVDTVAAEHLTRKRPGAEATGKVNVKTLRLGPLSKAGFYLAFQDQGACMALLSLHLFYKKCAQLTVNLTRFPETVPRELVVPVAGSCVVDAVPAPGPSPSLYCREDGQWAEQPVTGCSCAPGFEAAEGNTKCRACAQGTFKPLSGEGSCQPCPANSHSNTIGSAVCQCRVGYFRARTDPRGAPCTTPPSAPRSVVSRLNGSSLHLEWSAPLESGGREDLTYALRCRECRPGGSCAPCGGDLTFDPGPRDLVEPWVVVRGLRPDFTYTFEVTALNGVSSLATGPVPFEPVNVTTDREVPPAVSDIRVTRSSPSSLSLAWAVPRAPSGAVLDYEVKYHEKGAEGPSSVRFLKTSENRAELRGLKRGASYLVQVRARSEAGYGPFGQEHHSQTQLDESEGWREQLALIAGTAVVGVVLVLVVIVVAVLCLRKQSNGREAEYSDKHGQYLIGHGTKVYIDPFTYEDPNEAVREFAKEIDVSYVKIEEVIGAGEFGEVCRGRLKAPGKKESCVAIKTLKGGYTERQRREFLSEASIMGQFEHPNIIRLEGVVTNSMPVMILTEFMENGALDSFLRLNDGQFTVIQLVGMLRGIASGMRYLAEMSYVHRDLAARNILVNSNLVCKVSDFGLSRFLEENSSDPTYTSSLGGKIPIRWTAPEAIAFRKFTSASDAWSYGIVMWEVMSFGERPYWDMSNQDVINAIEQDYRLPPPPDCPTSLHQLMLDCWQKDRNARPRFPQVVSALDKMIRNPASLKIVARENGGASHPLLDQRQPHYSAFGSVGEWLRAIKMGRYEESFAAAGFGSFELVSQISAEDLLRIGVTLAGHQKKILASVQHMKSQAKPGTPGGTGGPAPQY
FAK inh = FAK (human) kinase inhibition; biochemical FAK kinase activity assay; 0.84% of 97,000 active; inhibition, %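 (tested at 7 µM)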; AID 727; Q05397;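 note: 0% = DMSO and 100% = reference compound high control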
Plk1 PBD FP = Plk1 (human) PBD binding inhibition | P53350 | Plk1 PBD phosphopeptide binding, fluorescence polarization | inhibition, %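 (tested at about 20 µM)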 | 0.13% of 97,000 active | AID 693; in the data active = inhibition above about 34%, passing the limit was not always enough
Smad3 FoxH1 inh = Smad3 (human) transcription factor binding inhibition; TR-FRET Smad3/Dy647-FoxH1 peptide binding, europium anti-His; inhibition, % at 25 µM; AID 630; 0.29% of 88,000 active; P84022;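 active = compounds that reduce the energy-transfer binding signal between the protein and its labelled peptide by more than half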;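 note: 0% = Smad3 plus labelled peptide maximal FRET and 100% = peptide-only background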
FAK inh conf = confirmation of human focal adhesion kinase (FAK) inhibitors; shares compounds with FAK inh; FAK kinase biochemical inhibition assay; inhibition, % at 7 µM; 28% of 750 active; AID 794
The depositor's hits bear a star; x = no result given. This is a sample that favours compounds with a hit; in the whole collection about 1.5% have one here. Cut-off read from the data, not from the text of the source, unless noted: active = inhibition above about 19%; inactive = the rest.

SMILES	PLK1 inh	EphB4 antag	FAK inh	Plk1 PBD FP	Smad3 FoxH1 inh	FAK inh conf
O=C(ONc1ccc(N=NC(=O)c2ccccc2O)cc1)c1ccccc1	-8	4	80*	-24	-3	22*
O=C1Nc2ccccc2Nc2ncccc21	-3	-7	39*	-10	x	12
CCCc1nc(SCc2cccnc2)c2c(=O)n(C)c(=O)n(C)c2n1	2	0	-2	1	x	x
CCOC(=O)c1c(C)c(C(=O)NCc2ccccc2OC)c(C)n1C	-4	2	46*	-2	-19	-3
CCC(=O)Nc1nc2nc(-c3ccccc3)cc(-c3ccccc3)n2n1	-16	13	24*	-14	x	8
O=C1c2ccccc2C(=O)N1C/C=C/c1ccccc1	-11	-2	2	-8	-2	x
CCOC(=O)N1CCC(NC(=O)C2CCCN(C(=O)N3CCOc4ccccc43)C2)CC1 (centres undefined)	x	x	x	x	5	x
O=S(=O)(c1cccc(C(F)(F)F)c1)N1CCN(c2ccccc2)CC1	-11	4	0	13	-10	x
CSc1nc(NCCOCCO)c2sc3nc(-c4ccco4)c4c(c3c2n1)CCC4	x	x	x	x	-1	x
COc1ccc(-n2c(NC(=O)c3ccco3)c(C#N)c3nc4ccccc4nc32)cc1	-7	-1	21*	12	x	-4
Cc1ccc(-c2n[nH]c(=S)n2/N=C/C=C\c2ccccc2[N+](=O)[O-])cc1	-16	3	29*	-12	1	15
CNc1cccccc1=S	-14	-9	44*	21	13	1
O=C(O)CCC(=O)Nc1ccccc1C(=O)NC1CCCCC1	-7	-4	0	-31	4	x
CCC(=O)NCCc1nc2ccccc2n1Cc1ccccc1	-9	2	0	-7	12	x
Cc1ccccc1N1CCN(c2ncnc3scc(-c4cccs4)c23)CC1	27	0	-1	-3	-7	x
COc1ccc(-c2cc3ccccc3oc2=O)cc1NC(=O)c1ccc(Br)o1	-11	-2	65*	-2	-312	59*
CC(C)CCNC1=NCCCCC1	-4	-30	0	4	-13	x
CCN(CCO)c1nc(SC)nc2c1sc1nc(-c3ccco3)c3c(c12)CCC3	-19	-6	72*	11	x	1
O=c1cc(-c2cccc3ccccc23)[nH][nH]1	-8	-2	23*	-10	3	0
Cc1ccc(S(=O)(=O)Nc2cc(C(=O)Nc3cc(C)cc(C)c3)ccc2Cl)cc1	-16	4	-4	-5	x	x
CC(=O)n1nc(-c2cccc(C)c2)nc1SCC(=O)Nc1ccccc1	-5	0	19*	8	x	9
Brc1ccc(-c2nc3ccccc3s2)s1	-15	-8	-7	-18	5	x
CCOC(=O)c1c(C)n(C)c2ccc(OCC(O)Cn3c(C)nc4ccccc43)cc12 (centres undefined)	10	2	1	-5	x	x
COc1ccc(-c2nn3c(-c4ccc(F)cc4)nnc3s2)cc1	-2	13	36*	13	3	9
COCCNC(=O)C(c1ccc(C)o1)N(C(=O)c1snc(C(N)=O)c1N)c1ccc(C)c(C)c1 (centres undefined)	-22	4	23*	-8	-6	9
SMILES	PLK1 inh	EphB4 antag	FAK inh	Plk1 PBD FP	Smad3 FoxH1 inh	FAK inh conf
Cc1ccccc1-n1c(SCc2ccccn2)nc2n[nH]c(C)c2c1=N	10	6	30*	-4	x	10
CCN(CC)C(=O)CSc1nc2ccc(NC(=O)CSc3nnc(N)s3)cc2s1	-12	0	21*	-5	x	3
Cc1cc2ccccc2c(=O)[nH]1	x	x	x	x	7	x
O=c1cc(N2CCN(c3ccc(F)cc3)CC2)[nH]c(=O)n1Cc1ccc(F)cc1	-7	3	-4	13	-4	x
Nc1nc(N2CCN(C(=O)c3ccco3)CC2)nc2ccccc12	-2	-4	2	-24	2	x
CCOCCCNC(=O)c1c(C)c(C(=O)OCC)n(C)c1C	x	x	x	x	-3	x
CC(C)(CO)Nc1nc(N2CCCC2)nc(N2CCCC2)n1	-6	-1	-2	3	4	x
CCN1CCc2c(sc(N)c2C#N)C1	6	6	26*	8	15	19*
O=C(Cc1ccccc1)Nc1ccc(N2CCCC2)cc1	-3	-4	30*	-5	6	16
COc1ccc(C2C(C#N)=C(N)Oc3n[nH]c(C)c32)cc1Cn1nnc2ccccc21 (centres undefined)	-13	3	0	10	-8	x
NC(=O)c1sc2nc3c(c(-c4ccco4)c2c1N)CCC3	10	-10	34*	0	10	20*
O=C1Cc2ccccc2C(=O)N1Cc1ccccc1	-2	1	54*	-8	24	28*
Cc1cc(NC(=O)CSc2ccccc2)no1	-2	2	1	24	-10	x
COC(=O)c1sccc1-c1ccc(C(=O)Nc2cccc(Cl)c2)o1	-14	-3	26*	17	x	7
COC(=O)c1sc2cnccc2c1N	31	7	24*	3	-1	5
CCSc1nnc(NC(=O)CN(C)S(=O)(=O)c2ccc(F)cc2)s1	1	-4	-2	-53	8	x
O=c1[nH]ncc2c3ccccc3n(Cc3ccccc3)c12	34	3	20*	1	x	7
Nc1c(N2CCCC2)cc(Cl)c2nonc12	7	0	40*	-41	58*	-1
COCCNC(=O)CS(=O)Cc1nc(-c2ccc(Cl)cc2)oc1C (centres undefined)	-10	-2	-7	-21	-15	x
O=C(CSc1nnc(COc2ccccc2Cl)o1)NC(=O)NC1CCCC1	-9	-3	23*	15	1	8
Cc1ccc2cc3cc(C(=O)NCCC(C)C)oc3nc2c1	0	2	6	-3	-8	x
CCC(=O)Nc1ccc(-c2nn3c(C)nnc3s2)cc1	-2	-7	-1	5	-5	x
CC(C)C(=O)Nc1ccc(N2CCCC2)cc1	-7	-4	5	-14	5	x
O=[N+]([O-])c1cc(/C=N\Nc2nccs2)ccc1O	-9	-1	91*	-9	78*	72*
CCN1CCN(c2ccc(NC(=O)Cc3ccccc3)cc2)CC1	-6	3	7	12	-4	x
SMILES	PLK1 inh	EphB4 antag	FAK inh	Plk1 PBD FP	Smad3 FoxH1 inh	FAK inh conf
CCOc1ccccc1NC(=O)CCSc1nc2n[nH]c(C)c2c(=N)n1-c1ccccc1Cl	x	x	x	x	14	x
O=C(Nc1ccc(N2CCCC2)cc1)C(c1ccccc1)c1ccccc1	-9	2	46*	-22	8	29*
CCOC(=O)N1CCN(c2c(-c3ccccc3)c3cc(Cl)ccc3[nH]c2=O)CC1	-42	-2	1	-34	x	x
Cc1ccc(-c2nnc(SCC#N)n2N)cc1	3	0	-7	-23	x	x
CCCCn1c(CCNC(=O)CCC)nc2ccccc21	-15	7	3	21	0	x
c1ccc(CN2CCN(C3=Nc4cccc5cccc3c45)CC2)cc1	-5	1	1	-33	-1	x
